PubChem BioAssay (NCI)
Compounds without any hit were thinned out: in the full panel of roughly 79,000, 15% have a hit. Calls of active or inactive are those of the source. No stated cut-off is given here; in the data, active means growth inhibition above about 70%; inactive means the rest.

How the values were obtained:
[1] = NCI Yeast Anticancer Drug Screen. Data for the rad52 strain (AID 147);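 further: 0% = growth of vehicle-treated control cultures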; details: S. cerevisiae rad52 mutant growth inhibition, hits give high values
Procedure, shortened: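 The repair-mutant yeast strain was incubated with compounds, then growth was read and inhibition derived relative to vehicle.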

[2] = NCI Yeast Anticancer Drug Screen. Data for the wt1 strain (AID 149);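 further: 0% = growth of vehicle-treated wt1 cultures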; details: S. cerevisiae wt1 strain (SPY 50644) growth inhibition, hits give high values
Procedure, shortened: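 Using yeast strain wt1, compound-induced growth inhibition was determined against vehicle-treated cultures.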

[3] = NCI Yeast Anticancer Drug Screen. Data for the rad50EPP+ strain (AID 151);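 further: 0% = growth of vehicle-treated control cultures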; details: S. cerevisiae rad50 mutant strain, hits give high values
Procedure, shortened: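 Vehicle-normalised growth inhibition; rad50EPP+ yeast strain, altered in DNA damage repair, compound-treated.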

[4] = NCI Yeast Anticancer Drug Screen. Data for the mgt1 strain (AID 153); details: S. cerevisiae mgt1 mutant growth inhibition, hits give high values
Procedure, shortened: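 Vehicle-normalized growth inhibition is determined in mgt1 yeast, a strain selected for a defined alteration in DNA repair or cell cycle control.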

[5] = NCI Yeast Anticancer Drug Screen. Data for the rad50 strain (AID 155);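 further: 0% = growth of vehicle-only cultures of the same strain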; details: S. cerevisiae rad50 strain growth inhibition, hits give high values
Procedure, shortened: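 Relative growth inhibition (compound vs vehicle) was measured in yeast with a defined repair-gene alteration.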

[6] = NCI Yeast Anticancer Drug Screen. Data for the mec2-1 strain (AID 157); details: S. cerevisiae mec2-1 strain, hits give high values
Procedure, shortened: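 Mutant yeast (mec2-1) grown with compound; growth inhibition relative to vehicle control reported.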

[7] = NCI Yeast Anticancer Drug Screen. Data for the rad14 strain (AID 159);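 further: 0% = growth of vehicle-treated control cultures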; details: S. cerevisiae rad14 strain growth inhibition, hits give high values
Procedure, shortened: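 Screen for anticancer potential: a yeast strain altered in DNA damage repair is grown with compound, and reduced growth is quantified against vehicle controls.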

[8] = NCI Yeast Anticancer Drug Screen. Data for the sgs1 mgt1 strain (AID 161);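 further: 0% = growth of cultures given vehicle only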; details: S. cerevisiae sgs1 mgt1 strain, hits give high values
Procedure, shortened: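 This yeast growth screen uses a strain with defined DNA-repair lesions; compound-treated growth is compared with vehicle-treated growth.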

[9] = NCI Yeast Anticancer Drug Screen. Data for the CLN2oe strain (AID 163);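 further: 0% = growth of vehicle-only control cultures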; details: S. cerevisiae CLN2oe strain, hits give high values
Procedure, shortened: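 Compounds are applied to yeast harbouring a defined cell-cycle control change; reduced growth compared with vehicle-treated controls gives the value.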

[10] = NCI Yeast Anticancer Drug Screen. Data for the cln2 rad14 strain (AID 165);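 further: 0% = growth equal to vehicle treated cultures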; details: S. cerevisiae cln2 rad14 strain, hits give high values
Procedure, shortened: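 Readout is yeast growth inhibition versus vehicle-treated controls, using a strain with cln2 and rad14 alterations exposed to compound.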

[11] = NCI Yeast Anticancer Drug Screen. Data for the bub3 strain (AID 167); details: S. cerevisiae bub3 mutant strain, hits give high values
Procedure, shortened: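 Screening used yeast with an engineered genetic alteration affecting cell cycle control. Compound-exposed cultures were compared with vehicle cultures, and reduced growth was taken as inhibition.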

[12] = NCI Yeast Anticancer Drug Screen. Data for the mlh1 strain (AID 171);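 further: 0% = growth of vehicle-treated control cultures of the same strain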; details: S. cerevisiae mlh1 strain growth inhibition, hits give high values
Procedure, shortened: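 Measured: yeast growth. Reference: vehicle-treated controls. Organism: strain with a defined alteration affecting DNA damage repair or cell cycle control, treated with compound.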

[13] = NCI Yeast Anticancer Drug Screen. Data for the mlh1 rad18 strain (AID 175); details: S. cerevisiae mlh1 rad18 strain growth inhibition, hits give high values
Procedure, shortened: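 Genetically defined yeast (DNA repair-deficient) exposed to compounds; growth inhibition determined relative to vehicle.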

[14] = NCI Yeast Anticancer Drug Screen. Data for the rad18 strain (AID 177); details: S. cerevisiae rad18 mutant growth inhibition, hits give high values
Procedure, shortened: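 Vehicle-treated cultures served as the baseline for scoring compound-induced growth inhibition in DNA-repair-mutant yeast.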

[15] = NCI Yeast Anticancer Drug Screen. Data for the sgs1 strain (AID 173);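 further: 0% = growth of vehicle-only control cultures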; details: S. cerevisiae sgs1 mutant, hits give high values
Procedure, shortened: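 Each compound was added to cultures of the altered yeast strain. Growth was recorded, and inhibition was derived by comparison with vehicle controls.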

[16] = at 5.0 µM (retest, dose inferred, filed as 0.5)
[17] = at 50.0 µM (retest, dose inferred, filed as 5.0)

Measured: growth inhibition

Cc1cccc(NC(=O)CBr)c1
inactive: [1]; at 1.2 µM 3% | [1]; at 3.7 µM 41% | [2]; at 1.2 µM 1% | [2]; at 3.7 µM 24% | [3]; at 1.2 µM -10% | [3]; at 3.7 µM -3% | [3]; at 11.0 µM 26% | [4]; at 1.2 µM -2% | [4]; at 3.7 µM 22% | [5]; at 1.2 µM 6% | [5]; [16] 21% | [6]; at 1.2 µM 7% | [6]; at 3.7 µM 44% | [6]; [16] 1% | [7]; at 1.2 µM -27% | [7]; at 3.7 µM 57% | [8]; [16] 49% | [9]; at 1.2 µM 2% | [9]; at 3.7 µM 22% | [10]; [16] 34% | [11]; at 1.2 µM 13% | [11]; at 3.7 µM 58% | [11]; [16] 63% | [12]; at 1.2 µM -2% | [12]; at 3.7 µM 46% | [13]; [16] 45% | [14]; at 1.2 µM 5% | [14]; at 3.7 µM 39%
active: [1]; at 11.0 µM 97% | [1]; at 33.0 µM 98% | [1]; at 100.0 µM 99% | [2]; at 11.0 µM 98% | [2]; at 33.0 µM 99% | [2]; at 100.0 µM 98% | [3]; at 33.0 µM 96% | [3]; at 100.0 µM 99% | [4]; at 11.0 µM 99% | [4]; at 33.0 µM 99% | [4]; at 100.0 µM 99% | [5]; at 3.7 µM 73% | [5]; at 11.0 µM 97% | [5]; at 33.0 µM 99% | [5]; [17] 99% | [5]; at 50.0 µM 99.2% | [5]; at 100.0 µM 99% | [6]; at 11.0 µM 98% | [6]; at 33.0 µM 99% | [6]; [17] 99% | [6]; at 50.0 µM 99.7% | [6]; at 100.0 µM 99% | [7]; at 11.0 µM 99% | [7]; at 33.0 µM 99% | [7]; at 100.0 µM 99% | [8]; [17] 99% | [8]; at 50.0 µM 99.2% | [9]; at 11.0 µM 96% | [9]; at 33.0 µM 98% | [9]; at 100.0 µM 98% | [10]; [17] 99% | [10]; at 50.0 µM 99.1% | [11]; at 11.0 µM 97% | [11]; at 33.0 µM 98% | [11]; [17] 98% | [11]; at 50.0 µM 99.6% | [11]; at 100.0 µM 99% | [12]; at 11.0 µM 99% | [12]; at 33.0 µM 99% | [12]; at 100.0 µM 99% | [13]; [17] 99% | [13]; at 50.0 µM 99.3% | [14]; at 11.0 µM 97% | [14]; at 33.0 µM 99% | [14]; at 100.0 µM 99%

CC(C)CC(NC(=O)C(N)C(C)C)C(=O)NC(CCCCN)C(=O)Nc1ccc(N(CCCl)CCCl)cc1 (stereo unspecified)
active: [5]; [17] 92%
inactive: [1]; at 1.2 µM 8% | [1]; at 3.7 µM 28% | [1]; at 11.0 µM 32% | [1]; at 33.0 µM 23% | [1]; at 100.0 µM 18% | [2]; at 1.2 µM -16% | [2]; at 3.7 µM -10% | [2]; at 11.0 µM -15% | [2]; at 33.0 µM -11% | [2]; at 100.0 µM -18% | [3]; at 1.2 µM 10% | [3]; at 3.7 µM 9% | [3]; at 11.0 µM 13% | [3]; at 33.0 µM 7% | [3]; at 100.0 µM 12% | [4]; at 1.2 µM -6% | [4]; at 3.7 µM -16% | [4]; at 11.0 µM -17% | [4]; at 33.0 µM -5% | [4]; at 100.0 µM -21% | [5]; at 1.2 µM 8% | [5]; at 3.7 µM 10% | [5]; [16] 38% | [5]; at 11.0 µM 8% | [5]; at 33.0 µM 0% | [5]; at 50.0 µM 16.4% | [5]; at 100.0 µM 2% | [6]; at 1.2 µM -21% | [6]; at 3.7 µM -17% | [6]; [16] 19% | [6]; at 11.0 µM -18% | [6]; at 33.0 µM -17% | [6]; [17] 22% | [6]; at 50.0 µM -7.45% | [6]; at 100.0 µM -16% | [7]; at 1.2 µM -2% | [7]; at 3.7 µM 0% | [7]; at 11.0 µM -2% | [7]; at 33.0 µM -2% | [7]; at 100.0 µM -8% | [8]; [16] 21% | [8]; [17] 34% | [8]; at 50.0 µM -48.5% | [9]; at 1.2 µM -3% | [9]; at 3.7 µM 7% | [9]; at 11.0 µM 6% | [9]; at 33.0 µM 1% | [9]; at 100.0 µM -2% | [10]; [16] 13% | [10]; [17] 25% | [10]; at 50.0 µM -7.1% | [11]; at 1.2 µM -23% | [11]; at 3.7 µM -16% | [11]; [16] 25% | [11]; at 11.0 µM -16% | [11]; at 33.0 µM -13% | [11]; [17] 17% | [11]; at 50.0 µM -28.2% | [11]; at 100.0 µM -25% | [12]; at 1.2 µM -1% | [12]; at 3.7 µM 9% | [12]; at 11.0 µM -3% | [12]; at 33.0 µM -5% | [12]; at 100.0 µM -19% | [15]; at 1.2 µM -4% | [15]; at 3.7 µM 10% | [15]; at 11.0 µM 8% | [15]; at 33.0 µM -3% | [15]; at 100.0 µM 3% | [13]; [16] 19% | [13]; [17] 37% | [13]; at 50.0 µM -44.7% | [14]; at 1.2 µM -7% | [14]; at 3.7 µM -12% | [14]; at 11.0 µM -16% | [14]; at 33.0 µM -20% | [14]; at 100.0 µM -23%
